Bioassay records as filed in PubChem.
The full list was thinned out, with hits kept by preference.
Tgondii IFNg: T. gondii growth inhibition with IFN-gamma, primary screen, cell-based; activity change, negative = inhibition, % (concentration not given with the values); Toxoplasma gondii growth in IFN-gamma-treated host cells; hits give low values; 69,000 compounds, 3.8% hits; in the data active = activity change below about -70%, passing the limit was not always enough;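 note: host cells are HeLa cells infected with Toxoplasma gondii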
A number is an active result; ! = a repeat was not active.

Cc1noc(C)c1S(=O)(=O)Nc1ccc2c(c1)C(=O)N([C@H](C)CO)C[C@H](C)[C@H](CN(C)Cc1ccc(C(=O)O)cc1)OCCCC[C@@H](C)O2 was read as Tgondii IFNg inactive.
CC(C)CC(NC(=O)c1cccc(Cl)c1)C(=O)O (stereo not given) was read as Tgondii IFNg inactive.
`O=C(NC1CC2(CCN(Cc3ccccn3)CC2)C1)c1ccnnc1` gave Tgondii IFNg inactive.
Screening Cc1nc(-c2ccc(F)cc2)sc1CCNC(=O)c1ccc(C(C)(C)C)cc1 returned Tgondii IFNg inactive.
COc1ccc(CC(=O)N2CCCC(c3nn(C)c4nccnc34)C2)cc1 (stereo not given) was read as Tgondii IFNg inactive.
`COc1cc(C(=O)Nc2ccc(-c3nc(-c4ccccc4)co3)cc2)cc(OC)c1OC` gave Tgondii IFNg inactive.
Cc1nonc1NC(=O)CSc1nnnn1-c1ccccc1 was read as Tgondii IFNg inactive.
`CCCN1C(=O)CCc2cc(NC(=O)c3cc(Cl)ccc3OC)ccc21` gave Tgondii IFNg -92.5.
CC(C)NC(=O)N1CCc2cc(C(=O)NCC3CC3)c(NCC3CC3)nc2CC1 was read as Tgondii IFNg inactive.
`CCC(NC(=O)c1[nH]nc(-c2ccccc2)c1C)c1ccc(F)cc1` (stereo not given) gave Tgondii IFNg inactive.
`CN(CCNC(=O)C1CC(=O)N(C2CCCC2)C1)S(C)(=O)=O` (stereo not given) gave Tgondii IFNg inactive.
For FC(F)(F)c1cc(Sc2cc(C(F)(F)F)nc3ccccc23)c2ccccc2n1 the results were Tgondii IFNg inactive.
For O=C(Nc1cc(C(F)(F)F)cc(C(F)(F)F)c1)Nc1sccc1Cl the results were Tgondii IFNg -95.
`Cc1ncc(NC(=O)c2ccc(CN3CCN(C)CC3)c(C(F)(F)F)c2)cc1Nc1nccc(-c2cccnc2)n1` gave Tgondii IFNg inactive.
For FC(F)(F)c1sc(-c2nnc(-c3ccc(Cl)cc3Cl)o2)cc1-c1ccccc1 the results were Tgondii IFNg inactive.
CCO[C@H]1CC[C@@H]2[C@@H]1OCCN2C(=O)c1ccc2ccccc2c1 was read as Tgondii IFNg inactive.
Screening COc1cccc(-c2nc3c(s2)CN(S(=O)(=O)c2ccccc2Cl)CC3)c1 returned Tgondii IFNg -102.
CCCCCCCCCCCCCCOc1ccc(C(=O)O)o1 was read as Tgondii IFNg inactive.
`CN(C)CCCNc1ncc(-c2ccc3c(c2)OCO3)c(-c2nccs2)n1` gave Tgondii IFNg inactive.
CN(Cc1cnc(-c2ccccn2)nc1)Cc1cccc2ncccc12 was read as Tgondii IFNg inactive.
O=C(O/N=C1/C(=O)c2ccccc2-c2ccccc21)c1ccccc1 was read as Tgondii IFNg -103.1.
For COc1cccc(-c2nc3c(s2)CN(S(=O)(=O)c2ccc(C)cc2)CC3)c1 the results were Tgondii IFNg inactive.
O=C(NC1CCS(=O)(=O)C1)C1CCN(c2nccc(C(F)(F)F)n2)CC1 (stereo not given) was read as Tgondii IFNg inactive.
For CN1CCCC2(CC1)CCN(C(=O)CCc1ccccc1O)CC2 the results were Tgondii IFNg inactive.
`O=C(Cc1ccc(OC(F)(F)F)cc1)N1CCc2[nH]cnc2C12CCCC2` gave Tgondii IFNg -80.
Screening C[C@]12CC[C@@H]3c4ccc(O)cc4CC[C@H]3[C@@H]1CC[C@@H]2OC(=O)CCC(=O)O returned Tgondii IFNg inactive.
Cc1cnn(Cc2nc(-c3ccc(NC(=O)c4cccc(Cl)c4)cc3)oc2C)c1 was read as Tgondii IFNg inactive.
`Cc1ccc(S(=O)(=O)Nc2ccc3c(c2)CCC(=O)N3C)cc1Cl` gave Tgondii IFNg inactive.
Cc1ccc(S(=O)(=O)NCCc2csc(-c3ccc(F)cc3)n2)s1 was read as Tgondii IFNg -102.
Screening CC(C(=O)N1CCC(C(O)(c2ccccc2)c2ccccc2)CC1)n1ccnc1 (stereo not given) returned Tgondii IFNg inactive.
`S=c1ccss1` gave Tgondii IFNg inactive.
Screening COc1ccc(S(=O)(=O)N(C)C[C@@H]2OCCCC[C@H](C)Oc3ccc(NC(=O)Cc4ccccc4)cc3C(=O)N([C@H](C)CO)C[C@H]2C)cc1 returned Tgondii IFNg inactive.
Screening c1coc(-c2nnc3n2C2(CCCC2)Cc2ccccc2-3)c1 returned Tgondii IFNg inactive.
C[C@@H]1CN([C@H](C)CO)C(=O)CCCn2nncc2CO[C@@H]1CN(C)C(=O)CCC(F)(F)F was read as Tgondii IFNg inactive.
For O=C(CN1CCOC1=O)N1CCOC(c2ccc(Cl)c(Cl)c2)C1 (stereo not given) the results were Tgondii IFNg inactive.
Screening CCCN(Cc1nccn1C)C(C)C(=O)Nc1ccc(C)cc1 (stereo not given) returned Tgondii IFNg inactive.
`CN(CCC1(O)CCCC1)C(=O)Cc1nc2ccccc2o1` gave Tgondii IFNg inactive.
`CN(C)C(=O)CN1CCOCC2(CCN(C(=O)Nc3ccc(Cl)cc3)CC2)C1` gave Tgondii IFNg inactive.
For CC(C)C[C@H](NC(=O)[C@@H](NC(=O)c1cccc(-c2ccccc2)n1)[C@@H](C)O)B(O)O the results were Tgondii IFNg inactive.
CC(C)N1CCN(CC#N)C2(CCN(c3cnccn3)C2)C1=O (stereo not given) was read as Tgondii IFNg inactive.
`CCOC(=O)c1nc(N(Cc2cccs2)C2CCCC2)c2ccccc2n1` gave Tgondii IFNg -75.7.
O=C(CCn1c(=O)oc2ccccc21)NC1=NCCS1 was read as Tgondii IFNg inactive.
`CCC(NC(=O)c1c(F)cccc1F)C1=CCCN(CCO)C1` (stereo not given) gave Tgondii IFNg inactive.
For Cc1c(C(=O)CSc2n[nH]c(=O)n2-c2cccnc2)sc2ccc(Cl)cc12 the results were Tgondii IFNg inactive.
Screening CCN1c2cc(C)ccc2-n2cccc2C12CCN(C(=O)Nc1ccccc1C)CC2 returned Tgondii IFNg inactive.
CC(C)CN1CC2(CCN(C(=O)Cc3cccs3)CC2)C2(CCNC2=O)C1 (stereo not given) was read as Tgondii IFNg inactive.
Screening Cc1cc(C)cc(NC(=O)N2CCC3(CC2)Nc2cc(C)ccc2-n2cccc23)c1 returned Tgondii IFNg -108.
`Cc1ccccc1-c1nc(Cn2c(=O)cc(C(=O)N3CCCCC3)c3ccccc32)c(C)o1` gave Tgondii IFNg inactive.
`Cc1ccccc1Nc1nnc(-c2ccccc2)c(-c2ccccc2)n1` gave Tgondii IFNg inactive.
COc1ccc(NC(=O)N(C)C[C@H]2Oc3ccc(NC(=O)CCN4CCOCC4)cc3C(=O)N([C@H](C)CO)C[C@@H]2C)cc1 was read as Tgondii IFNg inactive.
CCc1noc(CNC(=O)CSCc2ccccc2Cl)n1 was read as Tgondii IFNg inactive.
OCC1(CCc2ccccc2)CCN(c2ccc3ccccc3n2)CC1 was read as Tgondii IFNg -77.4.
`COc1ccc2c3c(n(C)c2c1)[C@@H](CO)N(S(=O)(=O)c1ccc(C)cc1)CC31CCN(Cc2cccnc2)CC1` gave Tgondii IFNg inactive.
Screening CC(C)=CCc1c2c(c3occ(-c4ccc(O)c(O)c4)c(=O)c3c1O)C=CC(C)(C)O2 returned Tgondii IFNg inactive.
CN(C)c1ncc2c(n1)[C@H]1CN(C(=O)c3ccccc3)C[C@@H]1S(=O)(=O)C2 was read as Tgondii IFNg inactive.
Screening CCN(Cc1nc(C(C)C)no1)C(=O)c1ccccc1-n1cccn1 returned Tgondii IFNg inactive.
For CCOC(=O)c1cnc(-c2ccccc2)nc1Nc1ccc(C)cc1 the results were Tgondii IFNg inactive.
`CC(C)(C)CC(C)(C)c1ccc(OCCOCC[N+](C)(C)Cc2ccccc2)cc1` gave Tgondii IFNg -78.0!.
For CCOc1ccc(Nc2nc(-c3nnc(-c4cccc(C)c4)o3)nc3ccccc23)cc1 the results were Tgondii IFNg inactive.
For Cc1cc(Cl)ccc1OCCCC(=O)NO the results were Tgondii IFNg -83.
